# Experimental data reported in PubChem BioAssay (EPA / NIEHS).
# Results filed as inconclusive are left out. Activity calls are given as the source filed them. The calls were made as follows, unless noted: active = hit-call score of the fitted dose curve at least 0.9, where 1 is the maximum; inconclusive = response in the unintended direction; inactive = score below 0.9.
# Assays:
# [1] = molecular target: Retinoic acid receptor alpha (Homo sapiens) (UniProt P10276); experiment: ATG_DR5_RAR_CIS: Attagene CIS-FACTORIAL HepG2 Assay for human Retinoic Acid Receptor Alpha (RARE), DR5 submotif (AID 2282934; active = hit-call score of the fitted dose curve at least 0.9, where 1 is the maximum; inactive = score below 0.9); settings: HepG2 Attagene cis-factorial RARE DR5 reporter, mRNA; actives raise or lower the signal
# Procedure, shortened: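 HepG2, transient cis-reporter transfection, 24 h exposure. mRNA readout: RT-PCR, FAM label, HpaI cut, capillary electrophoresis. DMSO baseline, gain/loss fitting.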
# [2] = ATG_M_32_CIS: Attagene CIS-FACTORIAL HepG2 Assay for M32 Transcription Factor (Internal Marker) (AID 2282949; active = hit-call score of the fitted dose curve at least 0.9, where 1 is the maximum; inactive = score below 0.9;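 also: background control marker of the multiplexed CIS panel rather than a real target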); settings: HepG2 Attagene cis-factorial M32 reporter, mRNA; actives raise or lower the signal
# Procedure, shortened: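 Following 24 h chemical exposure of HepG2 cells transiently expressing cis-promoter reporter constructs, reporter transcript levels were determined by RT-PCR with fluorescent labelling and capillary electrophoresis, then fitted bidirectionally against DMSO.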
# [3] = ATG_PBREM_CIS: Attagene CIS-FACTORIAL HepG2 Assay for human Phenobarbital-responsive Enhancer Module (PBREM) (AID 2282955; active = hit-call score of the fitted dose curve at least 0.9, where 1 is the maximum; inactive = score below 0.9); settings: HepG2 PBREM cis-reporter, Attagene multiplexed transcription; actives raise or lower the signal
# Procedure, shortened: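 HepG2 cells transiently transfected with multiple cis-regulated reporter units measure endogenous transcription factor activity; 24 h compound exposure. Reporter mRNA quantified by RT-PCR, fluorescent labelling, HpaI digestion and capillary electrophoresis; bidirectional fit versus DMSO.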
# [4] = ATG_PXRE_CIS: Attagene CIS-FACTORIAL HepG2 Assay for human Pregnane X Receptor Element (PXRE) (AID 2282957; active = hit-call score of the fitted dose curve at least 0.9, where 1 is the maximum; inactive = score below 0.9); settings: HepG2 Attagene CIS-FACTORIAL PXRE reporter, mRNA; actives raise or lower the signal
# Procedure, shortened: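 Transfect HepG2 with MRTUs (cis promoter elements); dose chemical, incubate 24 h; isolate RNA, RT with oligo(dT), PCR, 6-FAM label, HpaI cut, CE. Gain/loss fit vs DMSO.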
# [5] = ATG_Sox_CIS: Attagene CIS-FACTORIAL HepG2 Assay for human SRY-box transcription factor (SOX) (AID 2282960; active = hit-call score of the fitted dose curve at least 0.9, where 1 is the maximum; inactive = score below 0.9); settings: HepG2 Attagene cis-factorial SOX reporter, mRNA; actives raise or lower the signal
# Procedure, shortened: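 HepG2 cells transiently transfected with multiple cis-regulated reporter units, then dosed for 24 h. Reporter mRNA quantified by RT-PCR, fluorescent labelling, HpaI digestion and capillary electrophoresis; bidirectional fit versus DMSO.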
# [6] = molecular target: human Peroxisome Proliferator-activated Receptor alpha (PPARa), PPARA (gene 5465) (UniProt Q07869); experiment: ATG_PPARa_TRANS: Attagene TRANS-FACTORIAL HepG2 Assay for human Peroxisome Proliferator-activated Receptor alpha (PPARa) (AID 2283001)
# Procedure, shortened: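 Reporter transcripts from GAL4-UAS units in transfected HepG2 were quantified 24 h after dosing. Detection used reverse transcription, PCR, fluorescent primer extension and capillary electrophoresis, with DMSO as baseline.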
# [7] = molecular target: Retinoic acid receptor RXR-alpha (Homo sapiens) (UniProt P19793); experiment: ATG_RXRa_TRANS: Attagene TRANS-FACTORIAL HepG2 Assay for human Retinoid X Receptor alpha (RXRa) (AID 2283012)
# Procedure, shortened: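 Cells (HepG2) carried transiently transfected GAL4-responsive reporter units. Following a 24 h chemical incubation, reporter mRNA induction was read via RT-PCR fragment analysis; DMSO served as negative control and baseline.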
# [8] = molecular target: human Retinoid X Receptor beta (RXRb), RXRB (gene 6257) (UniProt P28702); experiment: ATG_RXRb_TRANS: Attagene TRANS-FACTORIAL HepG2 Assay for human Retinoid X Receptor beta (RXRb) (AID 2283013)
# Procedure, shortened: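 Multiplexed TRANS reporter assay in HepG2; 24 h dosing; reporter mRNA by RT-PCR/CE fluorescence; gain-of-signal relative to DMSO.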
# [9] = ATG_RORE_CIS: Attagene CIS-FACTORIAL HepG2 Assay for human RAR-related Orphan Receptor Element (RORE) (AID 2282959; active = hit-call score of the fitted dose curve at least 0.9, where 1 is the maximum; inactive = score below 0.9); settings: HepG2 Attagene cis-factorial RORE reporter, mRNA; actives raise or lower the signal
# Procedure, shortened: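 HepG2 cells carrying transiently transfected cis-regulated reporter units; RORE-driven reporter mRNA quantified 24 h post-dosing by RT-PCR, 6-FAM primer extension, HpaI digestion and capillary electrophoresis. Bidirectional fit versus DMSO.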
# [10] = molecular target: Hepatocyte nuclear factor 4-alpha (Homo sapiens) (UniProt P41235); experiment: ATG_HNF4a_TRANS: Attagene TRANS-FACTORIAL HepG2 Assay for human Hepatocyte Nuclear Factor 4 alpha (HNF4a) (AID 2282982); settings: HepG2 HNF4a transactivation reporter, mRNA readout
# Procedure, shortened: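 Transfected HepG2 reporter cells are dosed for 24 h; reporter RNA is reverse-transcribed, amplified, fluorescently labelled and HpaI-digested before CE sizing. Positive-direction fit against DMSO.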
# [11] = TOX21_p53_BLA_p2_viability: Viability Assessment in the Tox21 HCT-116 p53 Agonism Beta-lactamase Assay, Phase 2 (AID 2283591);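 also: compound exposure lasted 16 h at 37 °C; actives lower the ATP signal meaning cytotoxicity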
# Procedure, shortened: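 Cytotoxicity readout: CellTiter-Glo ATP luminescence, 30 min at room temperature, after the beta-lactamase read. Cells were HCT116 exposed 16 h at 37C to compounds pin-transferred at 217-fold dilution from DMSO stocks.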
# [12] = molecular target: Cellular tumor antigen p53 (Homo sapiens) (UniProt P04637); experiment: TOX21_p53_BLA_p2_ratio: Tox21 HCT-116 p53 Agonism Beta-lactamase Assay, Ratio, Phase 2 (AID 2283592)
# Procedure, shortened: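 HCT116 p53-bla; 4000 cells/well; 5 h pre-incubation; cpd in DMSO, 217-fold dilution; 16 h 37C/5% CO2; CCF4-AM 2 h RT; Ex 405, Em 460/530 ratio; DMSO = baseline; positive fitting direction.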
# [13] = TOX21_p53_BLA_p3_viability: Viability Assessment in the Tox21 HCT-116 p53 Agonism Beta-lactamase Assay, Phase 3 (AID 2283593);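 also: cells exposed to compound for 16 h before reading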
# Procedure, shortened: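 Cellular ATP was quantified by CellTiter-Glo luminescence, read after 30 min at room temperature. Beforehand, HCT116 cells (4000/well) received compound 5 h post-seeding, 217-fold diluted from DMSO, then incubated 16 h at 37C.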
# [14] = molecular target: Cellular tumor antigen p53 (Homo sapiens) (UniProt P04637); experiment: TOX21_p53_BLA_p3_ratio: Tox21 HCT-116 p53 Agonism Beta-lactamase Assay, Ratio, Phase 3 (AID 2283596)
# Procedure, shortened: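 HCT116 p53-bla cells (4000/well) given compound in DMSO (217-fold dilution) after 5 h, incubated 16 h at 37C. CCF4-AM substrate 2 h at room temperature; 460/530 nm emission ratio, gain fitted against DMSO.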
# [15] = molecular target: Cellular tumor antigen p53 (Homo sapiens) (UniProt P04637); experiment: TOX21_p53_BLA_p5_ratio: Tox21 HCT-116 p53 Agonism Beta-lactamase Assay, Ratio, Phase 5 (AID 2283599)
# Procedure, shortened: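 Beta-lactamase reporter ratio (blue 460 nm over green 530 nm, 405 nm excitation) after 2 h CCF4-AM loading, in HCT-116 cells exposed 16 h at 37 C to compounds pinned at 217-fold dilution. Increases relative to DMSO baseline scored.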
# [16] = TOX21_p53_BLA_p5_viability: Viability Assessment in the Tox21 HCT-116 p53 Agonism Beta-lactamase Assay, Phase 5 (AID 2283600)
# Procedure, shortened: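 4000 cells/well; 5 h pre-incubation; DMSO compounds pin-transferred, 217-fold dilution; 16 h, 37C/5% CO2; CCF4-AM 2 h RT; CellTiter-Glo 30 min RT; luminescence.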
# [17] = ATG_M_19_CIS: Attagene CIS-FACTORIAL HepG2 Assay for M19 Transcription Factor (Internal Marker) (AID 2282939; active = hit-call score of the fitted dose curve at least 0.9, where 1 is the maximum; inactive = score below 0.9); settings: HepG2 Attagene CIS-FACTORIAL M19 internal marker reporter; actives raise or lower the signal
# Procedure, shortened: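 HepG2, MRTU transient transfection, 24 h dosing. Total RNA → RT-PCR → 6-FAM primer extension → HpaI digest → CE fluorescence. Bidirectional curve fit, DMSO negative control.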
# [18] = molecular target: Hepatocyte nuclear factor 3-beta (Homo sapiens) (UniProt Q9Y261); experiment: ATG_FoxA2_CIS: Attagene CIS-FACTORIAL HepG2 Assay for human Forkhead box A2 (FOXA2) (AID 2282942; active = hit-call score of the fitted dose curve at least 0.9, where 1 is the maximum; inactive = score below 0.9); settings: HepG2 cis-reporter transcription factor activity, 24 h; actives raise or lower the signal
# Procedure, shortened: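 HepG2 transiently transfected with a multiplexed cis-promoter reporter library read endogenous FOXA2 activity. After 24 h compound exposure, reporter mRNA was quantified by RT-PCR, HpaI digestion and capillary electrophoresis. Bidirectional fit against DMSO.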
# [19] = ATG_M_32_TRANS: Attagene TRANS-FACTORIAL HepG2 Assay for M32 Transcription Factor (Internal Marker) (AID 2282984); settings: HepG2 Attagene TRANS M32 internal marker reporter;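 also: transcript level of a background control reporter unit measured by RT-PCR and capillary electrophoresis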
# Procedure, shortened: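 Using transiently transfected HepG2 cells exposed to test chemicals for 24 h, reporter transcripts are converted to labelled cDNA fragments and quantified by capillary electrophoresis. DMSO defines the activity baseline.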
# [20] = molecular target: Cellular tumor antigen p53 (Homo sapiens) (UniProt P04637); experiment: TOX21_p53_BLA_p4_ratio: Tox21 HCT-116 p53 Agonism Beta-lactamase Assay, Ratio, Phase 4 (AID 2283601)
# Procedure, shortened: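 Signal is the blue/green (460nm/530nm) ratio of cleaved versus uncleaved CCF4-AM substrate, read after 2 h substrate loading. Cells were HCT116 carrying the p53-responsive beta-lactamase reporter, dosed 16 h at 37C, 5% CO2; CellTiter-Glo measured in parallel.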
# Chain of Hepatocyte nuclear factor 4-alpha (Homo sapiens) (P41235 whole entry, looked up): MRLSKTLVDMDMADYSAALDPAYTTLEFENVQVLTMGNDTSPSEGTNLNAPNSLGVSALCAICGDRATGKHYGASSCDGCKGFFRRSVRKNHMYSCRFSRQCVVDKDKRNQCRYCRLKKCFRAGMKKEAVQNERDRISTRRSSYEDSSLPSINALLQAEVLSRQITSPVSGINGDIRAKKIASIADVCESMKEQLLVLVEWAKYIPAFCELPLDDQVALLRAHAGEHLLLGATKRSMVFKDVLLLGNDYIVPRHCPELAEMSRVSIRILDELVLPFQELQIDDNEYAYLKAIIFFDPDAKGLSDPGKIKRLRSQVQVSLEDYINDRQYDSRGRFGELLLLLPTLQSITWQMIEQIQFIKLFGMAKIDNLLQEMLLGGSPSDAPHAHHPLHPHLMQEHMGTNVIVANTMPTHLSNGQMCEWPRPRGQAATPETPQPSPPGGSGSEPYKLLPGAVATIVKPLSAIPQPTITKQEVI
# Chain of Hepatocyte nuclear factor 3-beta (Homo sapiens) (Q9Y261 whole entry, looked up): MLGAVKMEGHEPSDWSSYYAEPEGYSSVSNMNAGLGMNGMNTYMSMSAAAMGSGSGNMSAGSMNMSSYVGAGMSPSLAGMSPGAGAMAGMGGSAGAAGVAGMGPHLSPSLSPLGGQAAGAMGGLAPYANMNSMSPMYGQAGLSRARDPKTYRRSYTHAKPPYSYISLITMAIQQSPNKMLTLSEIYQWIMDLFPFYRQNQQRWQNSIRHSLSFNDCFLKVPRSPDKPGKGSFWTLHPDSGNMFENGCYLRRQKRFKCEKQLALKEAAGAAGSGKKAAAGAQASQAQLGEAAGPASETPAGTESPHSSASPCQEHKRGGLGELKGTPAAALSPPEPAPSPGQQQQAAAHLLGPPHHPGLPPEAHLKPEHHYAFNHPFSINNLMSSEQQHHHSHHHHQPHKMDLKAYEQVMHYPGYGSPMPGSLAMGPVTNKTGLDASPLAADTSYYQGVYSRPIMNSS
# Chain of Cellular tumor antigen p53 (Homo sapiens) (P04637 whole entry, looked up): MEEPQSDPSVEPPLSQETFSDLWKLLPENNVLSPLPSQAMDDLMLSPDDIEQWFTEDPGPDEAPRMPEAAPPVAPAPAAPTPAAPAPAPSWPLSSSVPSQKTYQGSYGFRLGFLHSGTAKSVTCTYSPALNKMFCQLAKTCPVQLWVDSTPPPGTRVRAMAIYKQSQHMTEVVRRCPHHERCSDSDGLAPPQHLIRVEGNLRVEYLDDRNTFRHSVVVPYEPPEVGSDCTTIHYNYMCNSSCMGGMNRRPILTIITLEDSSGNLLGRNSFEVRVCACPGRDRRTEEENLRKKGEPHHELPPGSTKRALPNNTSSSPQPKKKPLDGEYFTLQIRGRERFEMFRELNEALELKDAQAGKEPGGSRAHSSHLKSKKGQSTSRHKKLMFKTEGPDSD
# Chain of human Peroxisome Proliferator-activated Receptor alpha (PPARa), PPARA (gene 5465) (Q07869 whole entry, looked up, the tested form may be a part): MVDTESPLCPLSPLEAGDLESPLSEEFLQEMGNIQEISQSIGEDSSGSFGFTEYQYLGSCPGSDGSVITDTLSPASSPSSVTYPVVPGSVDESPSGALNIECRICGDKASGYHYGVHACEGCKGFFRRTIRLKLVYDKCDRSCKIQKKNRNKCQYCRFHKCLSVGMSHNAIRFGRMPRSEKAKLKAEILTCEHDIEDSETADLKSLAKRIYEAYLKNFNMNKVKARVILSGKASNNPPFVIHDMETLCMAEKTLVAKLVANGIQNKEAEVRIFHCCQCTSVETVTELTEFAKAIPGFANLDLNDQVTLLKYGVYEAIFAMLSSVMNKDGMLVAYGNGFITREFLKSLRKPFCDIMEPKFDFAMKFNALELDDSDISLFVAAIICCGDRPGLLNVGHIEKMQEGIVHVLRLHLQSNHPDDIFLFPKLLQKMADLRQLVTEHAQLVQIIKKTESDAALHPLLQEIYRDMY
# Chain of Retinoic acid receptor alpha (Homo sapiens) (P10276 whole entry, looked up): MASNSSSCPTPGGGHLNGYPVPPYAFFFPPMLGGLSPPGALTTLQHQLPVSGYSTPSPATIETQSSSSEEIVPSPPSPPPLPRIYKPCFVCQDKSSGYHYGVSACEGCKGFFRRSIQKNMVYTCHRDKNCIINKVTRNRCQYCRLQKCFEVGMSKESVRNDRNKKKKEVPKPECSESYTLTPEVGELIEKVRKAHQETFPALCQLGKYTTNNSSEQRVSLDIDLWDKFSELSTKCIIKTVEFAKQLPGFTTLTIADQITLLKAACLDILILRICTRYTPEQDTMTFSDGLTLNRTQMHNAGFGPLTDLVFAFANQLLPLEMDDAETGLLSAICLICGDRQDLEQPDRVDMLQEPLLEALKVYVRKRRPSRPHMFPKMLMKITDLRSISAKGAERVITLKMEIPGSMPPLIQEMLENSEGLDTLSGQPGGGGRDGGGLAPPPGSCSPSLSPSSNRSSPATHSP
# Chain of Retinoic acid receptor RXR-alpha (Homo sapiens) (P19793 whole entry, looked up, the tested form may be a part): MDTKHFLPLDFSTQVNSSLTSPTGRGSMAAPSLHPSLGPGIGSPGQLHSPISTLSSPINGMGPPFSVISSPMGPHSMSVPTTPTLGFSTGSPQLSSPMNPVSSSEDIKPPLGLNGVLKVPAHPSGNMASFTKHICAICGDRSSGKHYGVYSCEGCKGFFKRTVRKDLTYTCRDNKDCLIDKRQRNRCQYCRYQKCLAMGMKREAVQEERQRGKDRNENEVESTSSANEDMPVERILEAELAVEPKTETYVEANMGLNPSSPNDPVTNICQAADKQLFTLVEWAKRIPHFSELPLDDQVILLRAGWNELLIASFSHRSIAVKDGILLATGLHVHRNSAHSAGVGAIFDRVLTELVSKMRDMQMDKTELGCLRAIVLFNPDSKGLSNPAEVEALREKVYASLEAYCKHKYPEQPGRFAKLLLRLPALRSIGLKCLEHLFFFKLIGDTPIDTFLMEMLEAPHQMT
# Chain of human Retinoid X Receptor beta (RXRb), RXRB (gene 6257) (P28702 whole entry, looked up): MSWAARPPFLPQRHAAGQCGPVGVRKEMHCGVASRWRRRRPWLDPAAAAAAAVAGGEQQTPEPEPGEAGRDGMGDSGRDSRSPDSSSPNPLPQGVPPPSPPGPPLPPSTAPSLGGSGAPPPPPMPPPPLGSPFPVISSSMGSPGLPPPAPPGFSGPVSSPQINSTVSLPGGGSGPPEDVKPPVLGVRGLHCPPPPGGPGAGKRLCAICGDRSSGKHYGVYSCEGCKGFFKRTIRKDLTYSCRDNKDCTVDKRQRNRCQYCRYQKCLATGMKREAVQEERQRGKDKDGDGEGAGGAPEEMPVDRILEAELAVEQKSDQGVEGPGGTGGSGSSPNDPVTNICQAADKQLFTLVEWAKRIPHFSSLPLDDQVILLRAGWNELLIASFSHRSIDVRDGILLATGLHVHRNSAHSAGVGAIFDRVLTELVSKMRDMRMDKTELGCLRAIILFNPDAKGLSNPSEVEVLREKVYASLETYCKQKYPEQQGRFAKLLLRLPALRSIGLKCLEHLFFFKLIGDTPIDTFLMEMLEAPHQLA
compound,measurement,setting,value
O=C(C1CCCCC1)N1CC(=O)N2CCc3ccccc3C2C1 (stereo not drawn),outcome,[1],inactive
same,outcome,[2],inactive
same,outcome,[3],inactive
same,AC50,[4],7.1 µM (active)
same,outcome,[5],inactive
same,outcome,[6],inactive
same,outcome,[7],inactive
same,outcome,[8],inactive
CC/C=C\CCCCCO,outcome,[2],inactive
same,outcome,[3],inactive
same,outcome,[9],inactive
same,outcome,[5],inactive
same,outcome,[10],inactive
same,outcome,[6],inactive
same,outcome,[7],inactive
same,outcome,[11],inactive
same,outcome,[12],inactive
same,outcome,[13],inactive
same,outcome,[14],inactive
same,outcome,[15],inactive
same,outcome,[16],inactive
CC(O)(P(=O)(O)O)P(=O)(O)O,outcome,[2],inactive
same,outcome,[4],inactive
same,outcome,[5],inactive
same,outcome,[6],inactive
same,outcome,[7],inactive
same,outcome,[8],inactive
CCOc1ccc2c(c1)C(C)CC(C)(C)N2 (stereo not drawn),outcome,[1],inactive
same,outcome,[17],inactive
same,outcome,[18],inactive
same,outcome,[3],inactive
same,AC50,[4],2 µM (active)
same,outcome,[9],inactive
same,AC50,[8],37.7 µM (active)
C=CC(C)(CCC=C(C)C)OC(=O)c1ccccc1 (stereo not drawn),outcome,[1],inactive
same,outcome,[17],inactive
same,outcome,[2],inactive
same,outcome,[9],inactive
same,outcome,[5],inactive
same,outcome,[19],inactive
same,outcome,[6],inactive
same,outcome,[7],inactive
same,outcome,[11],inactive
same,outcome,[12],inactive
same,outcome,[13],inactive
same,outcome,[14],inactive
same,outcome,[15],inactive
same,outcome,[16],inactive
same,outcome,[20],inactive
CC1(C)S[C@@H]2[C@H](NC(=O)[C@H](N)c3ccccc3)C(=O)N2[C@H]1C(=O)O,outcome,[17],inactive
same,outcome,[18],inactive
same,outcome,[4],inactive
same,outcome,[9],inactive
same,outcome,[5],inactive
same,outcome,[10],inactive
same,outcome,[6],inactive
same,outcome,[11],inactive
same,outcome,[12],inactive
same,outcome,[13],inactive
same,outcome,[14],inactive
same,outcome,[15],inactive
same,outcome,[16],inactive
same,outcome,[20],inactive
CC(=O)c1nccs1,outcome,[1],inactive
same,outcome,[17],inactive
same,outcome,[18],inactive
same,outcome,[2],inactive
same,outcome,[3],inactive
same,outcome,[4],inactive
same,outcome,[9],inactive
same,outcome,[10],inactive
same,outcome,[19],inactive
same,outcome,[8],inactive
same,outcome,[12],inactive
same,outcome,[13],inactive
same,outcome,[14],inactive
same,outcome,[15],inactive
same,outcome,[20],inactive
O=C(O)c1ccccc1C(=O)O,outcome,[1],inactive
same,outcome,[2],inactive
same,outcome,[3],inactive
same,AC50,[4],28.3 µM (active)
same,outcome,[9],inactive
same,outcome,[5],inactive
same,outcome,[10],inactive
same,outcome,[19],inactive
same,outcome,[7],inactive
same,outcome,[8],inactive
same,outcome,[11],inactive
same,outcome,[12],inactive
same,outcome,[13],inactive
same,outcome,[14],inactive
same,outcome,[15],inactive
same,outcome,[16],inactive
same,outcome,[20],inactive
C/C=C(\C)C(=O)OCC/C=C\CC,outcome,[1],inactive
same,outcome,[17],inactive
same,outcome,[18],inactive
same,outcome,[2],inactive
same,outcome,[3],inactive
same,outcome,[9],inactive
same,outcome,[5],inactive
same,outcome,[19],inactive
same,outcome,[7],inactive
same,outcome,[8],inactive
same,outcome,[11],inactive
same,outcome,[12],inactive
same,outcome,[14],inactive
same,outcome,[16],inactive
same,outcome,[20],inactive
C1=CCC=C1,outcome,[2],inactive
same,outcome,[4],inactive
same,outcome,[5],inactive
same,outcome,[10],inactive
same,outcome,[19],inactive
same,outcome,[6],inactive
same,outcome,[7],inactive
same,outcome,[8],inactive
N#CCN(CC#N)CCN(CC#N)CC#N,outcome,[17],inactive
same,outcome,[2],inactive
same,outcome,[3],inactive
same,outcome,[9],inactive
same,outcome,[10],inactive
same,outcome,[19],inactive
same,outcome,[7],inactive
same,outcome,[8],inactive
same,outcome,[13],inactive
same,outcome,[16],inactive
